Laboratory results as given in PubChem BioAssay (Tox21).
Inconclusive results are not listed. Active and inactive are the calls of the source. Calls come from the whole dose curve; as a rule, active = well fitted activation curve with a large enough effect in the signal ratio in the repeat runs (not every such curve was filed as active); inconclusive = weak or mixed curves, or effect the other way; inactive = flat fitted curve, though single readings scatter; the % refers to the signal ratio.

biological target: Estrogen receptor beta (Homo sapiens) (UniProt Q92731); test: qHTS assay to identify small molecule agonists of the estrogen receptor beta (ER-beta) signaling pathway (AID 1259377); settings: ER-beta-UAS-bla HEK293T, beta-lactamase FRET ratio, 16 h; series mostly up to 92.4 µM; activation: at the top concentration
Sequence (Q92731 whole entry, looked up): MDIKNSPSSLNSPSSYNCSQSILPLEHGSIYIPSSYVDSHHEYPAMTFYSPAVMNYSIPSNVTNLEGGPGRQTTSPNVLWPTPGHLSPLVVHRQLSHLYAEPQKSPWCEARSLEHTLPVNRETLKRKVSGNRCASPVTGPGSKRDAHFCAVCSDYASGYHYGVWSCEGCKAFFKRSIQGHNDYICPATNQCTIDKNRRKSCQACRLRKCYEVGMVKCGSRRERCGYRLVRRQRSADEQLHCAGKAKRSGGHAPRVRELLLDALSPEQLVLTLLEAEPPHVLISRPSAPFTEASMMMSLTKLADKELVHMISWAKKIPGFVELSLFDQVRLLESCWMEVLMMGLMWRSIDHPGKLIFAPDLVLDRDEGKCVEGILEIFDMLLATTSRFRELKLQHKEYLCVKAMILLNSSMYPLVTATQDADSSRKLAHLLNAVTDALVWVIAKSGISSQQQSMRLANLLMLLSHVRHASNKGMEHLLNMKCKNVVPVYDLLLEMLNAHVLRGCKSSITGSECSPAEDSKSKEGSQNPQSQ
Source text: U.S. Tox21 Program National Center for Advancing Translational Sciences [NCATS] NIH Chemical Genomics Center [NCGC] U.S. Environmental Protection Agency [EPA] National Institutes of Environmental Health Sciences [NIEHS] National Toxicology Program [NTP] U.S. Food and Drug Administration [FDA] Tox21 Assay Overview: Estrogen receptor (ER), a nuclear hormone receptor, plays an important role in development, metabolic homeostasis and reproduction. Two subtypes of ER, ER-alpha and ER-beta, have similar expression patterns with some uniqueness in both types. Endocrine disrupting chemicals (EDCs) and their interactions with steroid hormone receptors like ER causes disruption of normal endocrine function. To identify the compounds that activate ER signaling, an ER beta-UAS-bla GripTite cell line (Life technologies, Madison, WI, USA) containing a beta-lactamase reporter gene under the control of an Upstream Activator Sequence (UAS) was used to screen Tox21 10K compound library.
Tox21 Assay Protocol Summary: ER-beta-UAS-bla HEK293T cells were dispensed at 2,000 cells/5 uL of assay medium containing 2% charcoal stripped FBS per well into black wall/clear-bottom 1536-well plates using a Multidrop Combi (ThermoFisher Scientific, Waltham, MA) dispenser. After the assay plates were incubated at a 37C and 5% CO2 for 6 hr, 23 nL of compounds dissolved in DMSO, positive controls or DMSO only was transferred to the assay plate by a Pintool station (Kalypsys, San Diego, CA). The plates were incubated at 37C and 5% CO2 for 16 hr. Then 1 uL of LiveBLAzerTM B/G FRET substrate was added using a BioRAPTR FRD (Flying Reagent Dispenser, Aurora Discovery, San Diego, CA). After the plates were incubated at room temperature for 2 hours, fluorescence intensity was measured by an Envision plate reader (PerkinElmer, Shelton, CT).
% is set by controls: 0 for no effect and ±100 for the full control effect.

SMILES	activation
COCCOC(=O)CC#N	0.0595% (inactive)
CSc1ccc(C=O)cc1	-0.0219% (inactive)
CN(C)N=Nc1ccccc1	1.51% (inactive)
C#CC(O)C(CC)CCCC (stereo not given)	-0.6% (inactive)
O=C(O)c1ccc[n+]([O-])c1	2.26% [at 42.5 µM] (inactive)
Cc1onc(-c2ccccc2)c1-c1ccc(S(N)(=O)=O)cc1	-0.403% [at 42.5 µM] (inactive)
CC(=O)OC(C)(C)C	1.95% (inactive)
CCCCCC[C@@H](CCC)C(=O)O	-4.45% [at 42.5 µM] (inactive)
O=C(O)/C=C/c1ccc(/C=C/C(=O)O)cc1	2.46% [at 42.5 µM] (inactive)
CN1[C@@H]2CC[C@H]1CC(NC(=O)n1c(=O)[nH]c3ccccc31)C2 (stereo not given in full)	0.818% [at 42.5 µM] (inactive)
NC(=S)Nc1cccc2ccccc12	-0.309% [at 8.39 µM] (inactive)
C1=C\CC/C=C\CC/C=C\CC/1	1.1% (inactive)
COC(=O)CCCC(=O)O	1.01% (inactive)
O=C(O)c1cccc(C(=O)O)n1	8.2% (inactive)
Nc1[nH]c(=O)ncc1F	2.67% [at 42.5 µM] (inactive)
N#CCN(CC#N)CCN(CC#N)CC#N	0.214% (inactive)
O=C(O)Cc1cc(I)c(Oc2cc(I)c(O)c(I)c2)c(I)c1	-0.669% [at 42.5 µM] (inactive)
CC(=O)N[C@@H](CCC(N)=O)C(=O)O	-0.0286% [at 42.5 µM] (inactive)
c1ccc(SCCSc2ccccc2)cc1	1.25% (inactive)
CCCCCOC(=O)Nc1nc(=O)n([C@@H]2O[C@H](C)[C@@H](O)[C@H]2O)cc1F	3.34% [at 42.5 µM] (inactive)

SMILES	activation
O=C1OC(=O)c2cc([N+](=O)[O-])ccc21	1.98% (inactive)
COc1ccc(NC(C)=O)cc1	10.9% (inactive)
CC(C)COC(=O)C(C)C	1.52% (inactive)
C=CCOc1nc(OCC=C)nc(OCC=C)n1	-1.97% (inactive)
NS(=O)(=O)c1cc2c(cc1C(F)(F)F)NC(Cc1ccccc1)NS2(=O)=O (stereo not given)	0.107% [at 42.5 µM] (inactive)
C=CCn1c(=O)n([C@@H]2O[C@H](CO)[C@@H](O)[C@H]2O)c2nc(N)[nH]c(=O)c21	5.91% [at 42.5 µM] (inactive)
CCCCCCCCCCCCCCC	0.846% (inactive)
OCc1ccccn1	-2.04% [at 42.5 µM] (inactive)
COC(=O)[C@H]1[C@H]2C[C@@H]3c4[nH]c5cc(OC)ccc5c4CCN3C[C@H]2C[C@@H](OC(=O)COc2ccc(OC)cc2)[C@@H]1OC	-0.665% [at 42.5 µM] (inactive)
CCCCc1ccc(N)cc1	-0.441% (inactive)
CNC(=O)c1c(I)c(NC(=O)CCCCC(=O)Nc2c(I)c(C(=O)O)c(I)c(C(=O)NC)c2I)c(I)c(C(=O)O)c1I	-1.76% [at 42.5 µM] (inactive)
Nc1nc2c(ncn2CCC(CO)CO)c(=O)[nH]1	-0.0404% [at 42.5 µM] (inactive)
COCc1ccc(COC)cc1	3.16% (inactive)
O=C(O)C1CCC1	-1.87% [at 42.5 µM] (inactive)
COc1cc(C)cc(O)c1	0.232% (inactive)
CC(C)[C@H](N)C(=O)OCCOCn1cnc2c(=O)[nH]c(N)nc21	2.16% [at 42.5 µM] (inactive)
CN(C)C(=O)C(CCN1CCC(O)(c2ccc(Cl)cc2)CC1)(c1ccccc1)c1ccccc1	-6.28% [at 42.5 µM] (inactive)
Cn1ccc2cc3c(cc21)CCN3C(=O)Nc1cccnc1	-2.3% [at 19 µM] (inactive)
NS(=O)(=O)c1cc(C2(O)NC(=O)c3ccccc32)ccc1Cl (stereo not given)	-1.39% [at 42.5 µM] (inactive)
C=C(C)C(=O)NCCCN(C)C	3.45% (inactive)
